Screening data from PubChem.
IL1B secr inh: inflammasome signaling inhibition, IL-1 beta readout; THP-1 LPS/ATP IL-1B secretion, AlphaLISA, 16 h; hits give low values; activity change, % at 57.5 µM; 4.7% of 360,000 active; in the data active means activity change below about -50%; inconclusive means mostly about -30% to -49%
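Secreted IL-1B measured by AlphaLISA bead assay after 16 h compound exposure of THP-1 cells; compounds (final up to 57.5 uM) added 1 h before LPS (250 ng/mL) and ATP (1.25 mM) stimulation; lower signal means less secretion.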
DT40 TDP1 no CPT: qHTS for Inhibitors of human tyrosyl-DNA phosphodiesterase 1 (TDP1): qHTS in cells in absence of CPT; 15% of 420,000 active; AID 686978, 2013; Potency, µM (series often up to 46.2 µM), for inactives: at the top dose activity change, negative = growth inhibition, most hits filed as inhibitors; DT40 Tdp1-/- hTDP1 cells, no CPT, ATP luminescence, 48 h; further: potency means the concentration at half of the fitted maximal effect; nearly all actives have a fitted effect of over 55% in size
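Seeded 400 DT40-hTDP1 cells/well (vehicle DMSO, no 20 nM CPT); pinned compounds; ≥48 hr at 37 °C; CellTiter-Glo luminescence as viability measure.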
HT1080 IDH1KD tx: kills HT-1080 cells with IDH1 knockdown; HT-1080 IDH1 knockdown viability, ATP luminescence, 48 h; Potency, µM (titrated, usually from 46.1 µM), inactives show top-dose activity, negative = toxicity, hits mostly cytotoxic; 2% of 360,000 active;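 further: potency means the concentration at half of the fitted maximal effect; 0% = DMSO wells and -100% = cell-free medium wells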
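IDH1KD HT-1080 cells, 750/well, RPMI + 5% FBS; compound pinned after 2 h settling; 48 h, 37 °C; CellTiter-Glo luminescence; % activity normalised to DMSO and no-cell wells; curves fitted, classed by r2 and efficacy.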
ELG1 repair inh: ELG1-dependent DNA repair inhibition. HEK293T ELG1-luciferase reporter, luminescence, 16 h; DNA damage induced by 5-fluorouridine. Potency, µM (doses to about 46.1 µM), for inactives: at the highest dose activity change, negative = inhibition, usual class: inhibitors. 2.3% of 330,000 active. AID 504467; further: potency means the concentration at half of the fitted maximal effect; nearly all actives have a fitted effect of over 55% in size
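Cells (2,000 per well) received 5-fluorouridine plus test compound or DMSO and were incubated 16 hr at 37 °C, 5% CO2. Luciferase activity was read by luminescence 30 min after ONE-Glo addition; signal suppression marked inhibition of damage-induced ELG1 function.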
DT40 TDP1 CPT: DT40-hTDP1 cell growth loss with CPT; chicken DT40 Tdp1-/-;hTDP1 cells + 20 nM CPT, ATP luminescence, 48 h; Potency, µM (top dose mostly 46.2 µM), for inactives: top-dose activity change, negative = growth inhibition, usual class: inhibitors; 12% of 420,000 active; AID 686979; further: potency means the concentration at half of the fitted maximal effect; nearly all actives have a fitted effect of over 55% in size
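Cell growth measured by CellTiter-Glo luminescence after a minimum 48 h, 37 C compound exposure with 20 nM CPT in Tdp1-knockout DT40 cells stably expressing hTDP1, seeded 400/well; qHTS titration format.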
HT1080NT lethal: kills 2HG-producing HT-1080-NT fibrosarcoma cells | HT-1080-NT fibrosarcoma viability, CellTiter-Glo ATP luminescence, 48 h | Potency, µM (highest dose often 46.1 µM), without a hit: at the highest dose activity, negative = less viability, hits mostly cytotoxic | 1.6% of 360,000 active | AID 686970;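 further: NT is the 2HG producing partner of a matched IDH1 knockdown line; potency means the concentration at half of the fitted maximal effect; 0% = DMSO-treated cells and -100% = media-only wells without cells; nearly all actives have a fitted effect of over 55% in size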
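HT-1080-NT; 750 cells/well; 5% FBS RPMI; 48 h compound, 37 degrees C; CellTiter-Glo luminescence; curve fitting and curve-class assignment.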
An asterisk follows results filed as active; ? = inconclusive; nt = no result shown; ! = not confirmed by another sample; [ ] = dose if it differs, or a comment. Hits are enriched below; roughly 19% of the tested compounds scored in any of these assays. Unless noted, the call rests on the fitted dose curve; in most records, active means well fitted curve in the direction sought with a large enough effect; inconclusive means small, poorly fitted or top-dose-only effect, or another doubt; inactive means no such curve, though single readings can be large; an effect the other way counts as inactive or inconclusive. Unless noted, on the % scale 0 is the no-effect control and ±100 the full control effect.

SMILES | IL1B secr inh | DT40 TDP1 no CPT | HT1080 IDH1KD tx | ELG1 repair inh | DT40 TDP1 CPT | HT1080NT lethal
COc1cccc(NC(=O)Nc2ccc3nsnc3c2)c1 | -56.3* | ? | 3.5% | ? | ? | 2.8%
CCc1ccc(CNCc2ccc(OCC(O)CN(C)Cc3ccccc3)cc2)nc1 (configuration not stated) | -59.7* | 23.1µM* | ? | 1.6% | 16.4µM* | ?
COc1cccc(CNC(=O)c2c(OC)cc(=O)n3c2CCN(C(=O)C2CC24CCCCC4)CC3)c1 (configuration not stated) | nt | -15.1% | nt | nt | -0.5% | nt
CC1(C)CC(NC(=S)NCc2ccc3c(c2)OCO3)CC(C)(C)N1 | nt | nt | nt | 8.9% | nt | nt
COc1ccc(-c2cc3ccccc3n2CC(O)CN2CCC(C)CC2)cc1 (configuration not stated) | ? | 23.1µM* | -2.5% | ? | ? | -1.3%
COc1ccc2ccccc2c1CN1CCN(C(=O)c2ccco2)CC1 | -52.1* | 14.6µM* | -24.6% | 20.6µM* | 18.4µM* | -11.3%
CCOC(=O)c1cccc(-n2c(C)cc(C=O)c2C)c1 | 15.5 | -29.6% | -9.3% | 20.5% | -3.0% | -2.1%
Cc1nccn1C(c1ccccc1)c1ccccc1 | 20.3 | ? | 3.4% | nt | ? | 2.2%
CC(C)CCn1c(Oc2ccc(Cl)cc2)nc2c1c(=O)n(C)c(=O)n2C | -15.2 | ? | -4.7% | 20.6µM* | ? | -1.0%
Cc1cnc(CNc2cc(-c3cccnc3)ncn2)cn1 | nt | ? | nt | nt | -6.0% | nt
CCNc1nc(NCc2ccco2)c2ccccc2n1 | nt | 11.2µM* | nt | nt | 11.2µM* | nt
Cc1sc2nc(-c3ccccn3)[nH]c(=O)c2c1-c1ccccc1 | 92.3 | 10.3µM* | ? | -18.1% | 9.2µM* | ?
COCc1cc(=O)n2[nH]c(-c3cccc(Br)c3)cc2n1 | 10.7 | ? | 1.2%[9.24 µM] | ? | -2.9% | 4.1%
N[C@@H](Cn1cc(I)c(=O)n(Cc2ccc(C(=O)O)cc2)c1=O)C(=O)O | nt | 2.1% | nt | nt | 2.1% | nt
O=C(NC1CCCCCCC1)c1ccc(F)cc1 | -7.3 | -0.4% | -0.3% | ? | 2.2% | 1.2%
CC(=O)N1CCC[C@H]1C(=O)NCC1Cc2cc(-c3cnccn3)cc(Cl)c2O1 (some centres not stated) | nt | -13.3% | nt | nt | -7.4% | nt
CC1(C(=O)N/N=C/c2c(F)c(F)c(F)c(F)c2F)CC1(Cl)Cl (configuration not stated) | -99.5* | ? | ? | nt | -20.5% | ?
O=S(=O)(c1cccc(Br)c1)N1CCN(c2ncnc3scc(-c4ccccc4)c23)CC1 | 55.1 | ? | -2.4% | nt | ? | 4.2%
CCO[C@@H]1OC(C(=O)N2CCCCCCC2)=C[C@H](c2cn(C(C)=O)c3ccccc23)[C@H]1CCCO | -52.6* | ? | -5.5% | ? | 16.4µM* | -5.4%
Cc1ccc(CN2CCOc3ccc(CN4CCC(O)(c5cccnc5)CC4)cc3C2)cc1C | nt | 18.4µM* | nt | nt | -3.6%[9.04 µM] | nt
CCCCN(Cc1ccco1)C(=O)c1cc2c(s1)-c1c(C)cccc1OC2 | nt | 23.1µM* | nt | nt | ? | nt
CC(C)(C)NC(=O)CCCCCCCC(=O)NC(C)(C)C | 4.4 | -4.9% | -0.5% | 20.5% | -3.4% | 0.3%
CC1Cc2ccccc2N1C(=O)CSc1nnc(-c2cccc(Cl)c2)o1 (configuration not stated) | nt | ? | nt | nt | 14.6µM* | nt
O=C(Nc1nc2ccccc2[nH]1)c1ccccc1 | 12.5 | ? | ? | ? | ? | ?
CCN(CC)c1ccc(NC(=O)C2CCN(S(=O)(=O)c3c(C)noc3/C=C/c3ccccc3F)CC2)c(C)c1 | nt | 16.4µM* | nt | nt | 20.6µM* | nt
SMILES | IL1B secr inh | DT40 TDP1 no CPT | HT1080 IDH1KD tx | ELG1 repair inh | DT40 TDP1 CPT | HT1080NT lethal
O=C1OC(c2ccc(O)cc2)(c2ccccc2O)c2ccccc21 (configuration not stated) | ? | -18.6% | -7.4% | nt | 8.5% | -2.7%
O=c1c(-c2cc(F)cc(F)c2)nc2cnc(N3CCOCC3)nc2n1C1CC1 | nt | -1.4% | nt | nt | -4.7% | nt
CC1(C(=O)NCc2ccco2)Cc2c(-c3cccc(C(N)=O)c3)ccnc2O1 (configuration not stated) | -57.4* | 5.8µM* | ? | nt | 4.11µM* | ?
COCCN(C(=O)CCc1ccccc1OC)c1nnc(-c2cccnc2)s1 | -9.0 | ? | 3.8% | ? | ? | 1.0%
Cc1ccc(/C=C2/SC(=S)N(CCCC(=O)Nc3ccc(O)cc3)C2=O)cc1 | -62.3* | 23.1µM* | 20.6µM* | 16.0% | ? | 16.4µM*
Cc1ccc(NC(=O)CN2C(=O)CCSc3ccc(S(=O)(=O)N4CCCC4)cc32)cc1C | -4.3 | ? | -14.3% | ? | ? | -2.1%
Cn1cccc1C(=O)NNC(=O)COc1ccccc1Cl | ? | 12.7% | 19.3% | ? | 10.5% | 18.5%
Cc1cnc(NC(=O)c2cc3c(C)nn(-c4ccccc4)c3s2)s1 | 17.5 | ? | ? | -6.7% | ? | 11.2µM*
Cc1ccccc1Nc1c(-c2ccccn2)nc2ccccn12 | -22.7 | 8.2µM* | ? | -8.7% | 9.2µM* | ?
CN(Cc1ccccc1)S(=O)(=O)c1ccc(NC(=S)NC(=O)C2CCCCC2)cc1 | 36.6 | 14.6µM* | -26.7% | ? | 11.6µM* | -5.5%
Cc1ccccc1Nc1nc(N)nc(CN(C)c2ccccc2)n1 | 2.6 | ? | -8.9% | ? | -18.6% | -3.3%
Nc1[nH]c(C(=O)c2ccccc2)c(-c2ccc(Br)cc2)c1C(=O)NCCc1c[nH]c2ccccc12 | ? | 18.4µM* | -18.9% | nt | ? | -10.0%
O=C(c1ccc(S(=O)(=O)N2CCCC2)cc1)N1CCCCC1 | -0.7 | -12.0% | -4.0% | 3.1% | -14.8% | -7.4%
COc1cc(OC)c(C2SCCN2S(=O)(=O)c2ccc(F)cc2)cc1OC (configuration not stated) | 21.4 | 14.6µM* | 11.0% | ? | 13µM* | 2.3%
CCc1cccc(CC)c1NS(=O)(=O)c1ccc2c(c1)CCN2C(=O)C1CC1 | nt | -27.9% | nt | nt | ? | nt
CNC(=O)[C@H]1O[C@@H](n2cnc3c(NCc4cccc(I)c4)ncnc32)[C@H](O)[C@@H]1O | -29.4 | 16µM*! | -22.3% | ? | ? | -6.1%
